Compounds with a hit are over-represented: about 0.47% of the library has one in this group of screens.
UDG counterscr: blocks uracil-DNA glycosylase in AID counter-screen | FRET deamination/UDG coupled assay, UDG read, 4 h | hit rate 0.14% among 91,000 | Potency, µM (series often up to 115 µM), inactives show top-dose activity change, negative = inhibition, actives largely listed as inhibitors; note: nearly all actives have a fitted effect of over 65% in size
AID inh: inhibitors of human activation induced cytidine deaminase; Q9GZX7; AID deamination FRET fluorescence, UDG-coupled, 4 h; Potency, µM (titrated, usually from 115 µM), usual class: inhibitors; hit rate 0.32% among 91,000; note: nearly all actives have a fitted effect of over 25% in size
Target sequence (Q9GZX7 whole entry, looked up): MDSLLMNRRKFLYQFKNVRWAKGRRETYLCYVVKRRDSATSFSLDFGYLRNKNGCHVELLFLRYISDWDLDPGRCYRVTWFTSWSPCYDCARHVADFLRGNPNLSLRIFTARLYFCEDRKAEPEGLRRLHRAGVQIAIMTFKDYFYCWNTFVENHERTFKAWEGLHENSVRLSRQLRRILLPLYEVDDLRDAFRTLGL
Numbers without * were called inactive; i = inactive; ? = inconclusive; ! = not active in a repeat; [ ] = remark or other dose. Calls come from the whole dose curve; as a rule, active = well fitted curve in the direction sought with a large enough effect; inconclusive = small, poorly fitted or top-dose-only effect, or another doubt; inactive = no such curve, though single readings can be large; an effect the other way counts as inactive or inconclusive. % is set by controls: 0 for no effect and ±100 for the full control effect; potency is the fitted concentration of half-maximal effect.

SMILES	UDG counterscr	AID inh
CCc1c(C)sc(NC(=O)c2cccc(OC)c2)c1C#N	-4%	i
CCCCCC1CCC(c2ccc(-c3ccccc3)cc2)=CC1=O (stereo unspecified)	-5%	i
Oc1ccc(NCc2ccccc2OCc2ccccc2)cc1	79µM*	32µM*
COc1cccc(C2CC(=O)Nc3nc(N)sc32)c1OCC(C)C (stereo unspecified)	-13%	40µM*
CC(C)(C)c1ccc(C(=O)NCC(c2cccs2)S(=O)(=O)c2ccc(F)cc2)cc1 (stereo unspecified)	79µM*	i
NNc1nncc2ccccc12	35µM*	45µM*
CCN(CC)C(=O)CSc1nc(-c2ccc(C)cc2)nc2c1Cc1c(CO)cnc(C)c1O2	5%	45µM*
CCCN(CCC)CC(O)Cn1cc(/C=C/C(=O)c2ccc(C)cc2)c2ccccc21 (stereo unspecified)	-15%	35µM*
COc1ccc(C(=O)Nc2nc3c(s2)CCc2cc(OC)ccc2-3)cc1	79µM*	i
CN(C(=O)c1nc(-c2cccc(F)c2)n2c1CCCCC2)c1ccccc1F	-2%	i
Fc1ccc(CN2CCc3ccccc3C2)c(Cl)c1	-5%	i
CC(C)CCNC(=S)NCc1ccco1	5%	i
Cn1c2ccccc2c2c(C(=O)N3CCN(c4cccc(C(F)(F)F)c4)CC3)cn(C3CCCCC3)c(=O)c21	-13%	?
Cc1ccc(Cl)cc1NC(=O)Nc1nnc(N(C)Cc2ccccc2)s1	89µM*	i
O=C(CSc1nnc(-c2ccccc2Cl)o1)N1CCCc2ccccc21	-17%	28µM*
CCCCSCCCNC(=O)C1CCN(Cc2nc(-c3ccc(CC)cc3)oc2C)CC1	89µM*	?
Cc1ccc(C)c(N2CCN(CCCNC(=O)c3ccc4nc(N5CCCCC5)sc4c3)CC2)c1	-11%	40µM*
CC(C)(C)c1ccc(C(=O)NCC(c2cccs2)S(=O)(=O)c2cccs2)cc1 (stereo unspecified)	-4%	?
Cc1ccc(/C=C/c2onc(C)c2S(=O)(=O)N2CCC(C(=O)N3CCC(N(C)C(C)C)CC3)CC2)cc1	-20%	45µM*
O/N=C/c1c(F)cccc1Cl	1%	i
Cn1c(SCc2ccc(F)cc2)nc2ccc(C(=O)NCc3ccc(Cl)cc3)cc21	-12%	?
Cc1ccc(-c2cc(C(=O)NCCN(C)C)c3ccccc3n2)cc1C	5%	i
CCC(C(=O)NCc1cccc(Br)c1)n1nc(C)c2c(C)n(-c3ccccc3)nc2c1=O (stereo unspecified)	-19%	?
CCC1CCCCN1S(=O)(=O)c1cc2c3c(c1)CC(=O)N3CCC2 (stereo unspecified)	89µM*	i
CCc1ccc(NC(=O)C2CCCN(S(=O)(=O)c3ccc(F)cc3)C2)cc1 (stereo unspecified)	-1%	i
SMILES	UDG counterscr	AID inh
Cc1cc(/C=C(/C#N)c2ccccn2)c(C)n1C1CC1	-3%	i
OCCNc1nc(Nc2ccc(Br)cc2)nc2nccnc12	-4%	?
COc1ccccc1N1CCN(C(=O)c2cn(CC(C)C)c(=O)c3c2c2ccccc2n3C)CC1	-5%	i
Oc1ccc(NCc2ccccc2OCc2ccccc2Cl)cc1	-18%	32µM*
O=C(NCc1ccncc1)c1ccc(C2CCCCC2)cc1	9%	i
COc1ccccc1C(=O)Nc1ccc(NC(=O)c2cccs2)cc1	-13%	?
Cn1c(=O)c2c(-c3ccccc3)n3c(c2n(C)c1=O)C(c1cc(Cl)ccc1O)Nc1ccccc1-3 (stereo unspecified)	?	i
CCCCCCCCc1ccc(-c2ccc(C(=O)O)cc2)cc1	-3%	89µM*!
COc1ccc(-c2cc(C)no2)cc1S(=O)(=O)N1CCCC(C)C1 (stereo unspecified)	-9%	i
CCOc1cc(/C=C/c2nc3ccccc3s2)ccc1O	-2%	i
CC(=O)N1CCc2c(sc3c2c(=O)n(Cc2ccccc2)c(=O)n3Cc2ccc(Cl)cc2)C1	1%	i
CC(C)(C)c1ccc(S(=O)(=O)N2CCC(c3ccncc3)CC2)cc1	-8%	?
Cc1ccc(NC(=O)c2c(C)oc3ncnc(N4CCCCC4)c23)cc1Cl	?	i
COc1ccc(C(C)=O)cc1COC(=O)COc1cccc(Br)c1	-4%	i
CC(C)(C)c1ccc(OCc2nc3ccccc3n2CCOc2ccccc2)cc1	-16%	32µM*
Brc1c(Br)c(Br)c2[nH]cnc2c1Br	-5%	i
CC1CCC(COC(=O)C[N+]2(C)CCCCC2)C(C)C1 (stereo unspecified)	-5%	i
c1ccc(-c2noc(CSc3nnnn3C3CCCCC3)n2)cc1	89µM*	i
CCCCNC(=O)C1CCCN(Cc2nc(-c3ccc(Cl)cc3)oc2C)C1 (stereo unspecified)	?	i
N#Cc1ccccc1OCc1csc(-c2ccccc2)n1	89µM*	?
Cc1ccc(C)c(N2CCN(C(=O)c3cccn4c(=O)c5ccccc5nc34)CC2)c1	0%	i
CN(C(=O)C1CCN(c2ncnc3c2nc2n3CCCCC2)CC1)c1ccccc1F	2%	i
CCC(C)Cn1c(/C=C/c2ccccc2)nc2ccccc21 (stereo unspecified)	79µM*	?
Oc1ccc(Cl)cc1C=NCc1ccccc1C(F)(F)F	3%	i
Cc1ccc(C=Nc2ccc(Nc3ccccc3)cc2)s1	-2%	i
SMILES	UDG counterscr	AID inh
CC(O)C(NC(=O)c1cc(Cl)ccc1F)C(=O)O (stereo unspecified)	-3%	i
COc1ccccc1C(=O)Nc1ccc(C(=O)OCc2cc(=O)n3nc(C4CC4)sc3n2)cc1	-10%	i
COc1cccc(-c2cc(C(=O)Nc3cc(OC)ccc3OC)[nH]n2)c1	-1%	i
N=C(N)c1cccc(OCc2cccnc2)c1	-6%	i
CCOc1cc(/C=C(/C#N)C(=O)Nc2ccccc2C(=O)O)ccc1OC	3%	i
Cn1c(=O)c2nc(SCCC(=O)O)n(C)c2n(C)c1=O	-3%	i
COc1ccc(N(C(=O)c2ccccc2C)S(=O)(=O)c2ccc(C)cc2)cc1	79µM*	?
CCc1ccccc1N1CC(c2nc3ccccc3n2CCC2CCCCC2)CC1=O (stereo unspecified)	79µM*	?
CCOC(=O)c1sc(N)c(SC#N)c1C	-13%	i
O=C(O)CCN1CCN(CCC(=O)O)CC1	6%	i
CC(=O)Nc1ccc(NC(=O)c2cc(-c3ccco3)nc3ccccc23)cc1	8%	i
Cc1cc(Nc2cccc(Cl)c2)nc2ccc(NC(=O)C3CCCCC3)cc12	-3%	i
Cc1ccc(/C=C/C(=O)NCC(C)(C)CNC(=O)/C=C/c2ccc(C)o2)o1	0%	i
COC(=O)NNC(=S)NC(=O)c1ccccc1	-10%	i

Screening data: PubChem BioAssay, National Center for Advancing Translational Sciences (NCATS)
